# In PubChem BioAssay AID1159580 (chemical genetic matrix, 2015):
# The campaign covered roughly 5,500 compounds. About 2,000 (36%) were called active. Roughly 18% stayed inconclusive and do not appear here. The list shows a part of the results. Unmarked numbers belong to inactive results. Rule as the data show it: active = normalized growth mostly below about 0.91 (no sharp cut-off); inconclusive = no clear call, values can overlap the other calls; inactive = mostly above about 0.92.
# Test: chemical genetic growth profiling, strain panel (AID 1159580);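 also: tested at 20 µM; growth read once vehicle control cultures reached saturation at 30 °C; 1 = growth at the plate median or of vehicle wells; lower values mean less growth of the strain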
# Settings: S. cerevisiae deletion strains, growth OD
# [1] = locus YAL013W, strain DEP1, active compounds read low
# [2] = locus YBR229C, strain ROT2, active compounds read low
# [3] = locus YDL101C, strain DUN1, active compounds read low
# [4] = locus YDR150W, strain NUM1, active compounds read low
# [5] = locus YEL061C, strain CIN8, active compounds read low
# [6] = locus YGR078C, strain PAC10, active compounds read low
# [7] = locus YGR229C, strain SMI1, active compounds read low
# [8] = locus YHR030C, strain SLT2, active compounds read low
# [9] = locus YHR087W, strain rtc3, active compounds read low
# [10] = locus YJL187C, strain SWE1, active compounds read low
# [11] = locus YJR043C, strain POL32, active compounds read low
# [12] = locus YJR075W, strain HOC1, active compounds read low
# [13] = locus YLR039C, strain RIC1, active compounds read low
# [14] = locus YLR058C, strain SHM2 (second series), active compounds read low
# [15] = locus YLR085C, strain ARP6, active compounds read low
# [16] = locus YLR262C, strain YPT6, active compounds read low
# [17] = locus YML094W, strain GIM5, active compounds read low
# [18] = locus YMR219W, strain ESC1, active compounds read low
# [19] = locus YMR263W, strain SAP30, active compounds read low
# [20] = locus YNL153C, strain GIM3, active compounds read low
# [21] = locus YNL298W, strain CLA4 (second series), active compounds read low
# [22] = locus YNL322C, strain KRE1, active compounds read low
# [23] = locus YNR030W, strain Alg12, active compounds read low
# [24] = locus YPL055C, strain LGE1, active compounds read low
# [25] = locus YPL241C, strain CIN2, active compounds read low
# [26] = locus YPR135W, strain CTF4, active compounds read low
structure (smiles),measurement,setting,value
COc1ccc(-n2c(=S)[nH]c(=O)c3cccnc32)cc1,normalized growth,[1],1
same,normalized growth,[2],1.01
same,normalized growth,[3],1.04
same,normalized growth,"locus YDL134C, strain PPH21, active compounds read low",0.996
same,normalized growth,[4],0.985
same,normalized growth,[5],1
same,normalized growth,[6],1.04
same,normalized growth,[7],0.993
same,normalized growth,[8],1.06
same,normalized growth,[9],0.954
same,normalized growth,[10],0.99
same,normalized growth,[11],1.04
same,normalized growth,[12],0.993
same,normalized growth,[13],0.999
same,normalized growth,[14],0.991
same,normalized growth,[15],1.03
same,normalized growth,[16],0.988
same,normalized growth,[17],0.983
same,normalized growth,[18],0.999
same,normalized growth,[19],1.02
same,normalized growth,[20],1.02
same,normalized growth,[21],1
same,normalized growth,[22],1.01
same,normalized growth,[23],0.994
same,normalized growth,[24],0.973
same,normalized growth,[25],0.991
same,normalized growth,[26],1.05
CCN(CC)CCOC(=O)c1cc(Cl)c(N)cc1OC,normalized growth,"locus YAL040C, strain CLN3, active compounds read low",0.981
same,normalized growth,"locus YCL061C, strain MRC1 (second series), active compounds read low",1.01
same,normalized growth,[4],1
same,normalized growth,"locus YDR363W, strain ESC2, active compounds read low",1
same,normalized growth,"locus YER002W, strain NOP16, active compounds read low",1.02
same,normalized growth,[6],1.01
same,normalized growth,[7],1.01
same,normalized growth,[12],1.01
same,normalized growth,[19],1
same,normalized growth,"locus YMR307W, strain GAS1, active compounds read low",1
same,normalized growth,"locus YNL128W, strain TEP1, active compounds read low",1
same,normalized growth,[20],1
same,normalized growth,"locus YNL175C, strain NOP13, active compounds read low",1
same,normalized growth,"locus YNL197C, strain WHI3, active compounds read low",1.01
same,normalized growth,"locus YNL224C, strain SQS1, active compounds read low",1
same,normalized growth,"locus YOR083W, strain WHI5 (second series), active compounds read low",1.01
same,normalized growth,[24],0.954
same,normalized growth,[25],1
COC(=O)c1ccc(Cl)cc1NS(=O)(=O)c1ccc(OC)c(OC)c1,normalized growth,[1],1.01
same,normalized growth,[2],0.976
same,normalized growth,[3],0.987
same,normalized growth,[4],1.04
same,normalized growth,[5],1.01
same,normalized growth,[6],0.986
same,normalized growth,[7],1.02
same,normalized growth,[8],0.969
same,normalized growth,[9],1.02
same,normalized growth,[10],1
same,normalized growth,[11],0.978
same,normalized growth,[12],0.984
same,normalized growth,"locus YKL190W, strain CNB1, active compounds read low",1.01
same,normalized growth,[13],0.934
same,normalized growth,[14],1.01
same,normalized growth,[15],1.01
same,normalized growth,[16],0.947
same,normalized growth,[17],1.03
same,normalized growth,[18],1
same,normalized growth,[19],0.986
same,normalized growth,[20],0.996
same,normalized growth,[21],0.989
same,normalized growth,[22],1
same,normalized growth,[23],0.998
same,normalized growth,[24],0.966
same,normalized growth,[25],1.01
same,normalized growth,[26],0.999
COc1cc(Cl)ccc1N/N=C(/C#N)C(N)=O,normalized growth,"locus YAR019C, strain CDC15, active compounds read low",0.106 (active)
same,normalized growth,"locus YBL105C, strain PKC1, active compounds read low",0.0965 (active)
same,normalized growth,"locus YBR135W, strain CKS1, active compounds read low",0.109 (active)
same,normalized growth,"locus YBR136W, strain MEC1, active compounds read low",0.104 (active)
same,normalized growth,"locus YBR160W, strain CDC28, active compounds read low",0.104 (active)
same,normalized growth,"locus YDL017W, strain CDC7, active compounds read low",0.0952 (active)
same,normalized growth,"locus YDL028C, strain MPS1, active compounds read low",0.111 (active)
same,normalized growth,[3],0.124 (active)
same,normalized growth,"locus YDL108W, strain KIN28, active compounds read low",0.114 (active)
same,normalized growth,"locus YDL132W, strain cdc53, active compounds read low",0.102 (active)
same,normalized growth,"locus YDL214C, strain PRR2, active compounds read low",0.116 (active)
same,normalized growth,"locus YDR052C, strain DBF4, active compounds read low",0.0987 (active)
same,normalized growth,"locus YDR054C, strain cdc34, active compounds read low",0.104 (active)
same,normalized growth,"locus YDR226W, strain ADK1, active compounds read low",0.103 (active)
same,normalized growth,"locus YDR477W, strain SNF1, active compounds read low",0.115 (active)
same,normalized growth,"locus YER123W, strain YCK3, active compounds read low",0.112 (active)
same,normalized growth,"locus YER133W, strain GLC7, active compounds read low",0.12 (active)
same,normalized growth,"locus YFL009W, strain cdc4, active compounds read low",0.109 (active)
same,normalized growth,"locus YFL029C, strain CAK1, active compounds read low",0.109 (active)
same,normalized growth,"locus YFR003C, strain YPI1, active compounds read low",0.0947 (active)
same,normalized growth,"locus YFR019W, strain FAB1, active compounds read low",0.112 (active)
same,normalized growth,"locus YFR028C, strain CDC14, active compounds read low",0.106 (active)
same,normalized growth,"locus YGR040W, strain KSS1, active compounds read low",0.112 (active)
same,normalized growth,"locus YGR052W, strain FMP48, active compounds read low",0.153 (active)
same,normalized growth,"locus YGR092W, strain DBF2, active compounds read low",0.11 (active)
same,normalized growth,[8],0.194 (active)
same,normalized growth,"locus YHR079C, strain IRE1, active compounds read low",0.214 (active)
same,normalized growth,"locus YHR082C, strain KSP1, active compounds read low",0.221 (active)
same,normalized growth,"locus YHR205W, strain SCH9, active compounds read low",0.0135 (active)
same,normalized growth,"locus YIL147C, strain SLN1, active compounds read low",0.107 (active)
same,normalized growth,"locus YJL095W, strain BCK1, active compounds read low",0.189 (active)
same,normalized growth,"locus YJL128C, strain PBS2, active compounds read low",0.103 (active)
same,normalized growth,"locus YJL157C, strain FAR1, active compounds read low",0.105 (active)
same,normalized growth,"locus YJR016C, strain ILV3, active compounds read low",0.0991 (active)
same,normalized growth,"locus YJR066W, strain TOR1 (second series), active compounds read low",0.112 (active)
same,normalized growth,"locus YJR066W, strain TOR1, active compounds read low",0.181 (active)
same,normalized growth,"locus YKL048C, strain ELM1, active compounds read low",0.128 (active)
same,normalized growth,"locus YKL067W, strain YNK1, active compounds read low",0.119 (active)
same,normalized growth,"locus YKL101W, strain HSL1, active compounds read low",0.106 (active)
same,normalized growth,"locus YKL193C, strain SDS22, active compounds read low",0.106 (active)
same,normalized growth,"locus YKL203C, strain TOR2, active compounds read low",0.116 (active)
same,normalized growth,"locus YLR113W, strain HOG1, active compounds read low",0.262 (active)
same,normalized growth,"locus YLR133W, strain CKI1, active compounds read low",0.111 (active)
same,normalized growth,"locus YLR403W, strain SFP1, active compounds read low",0.00868 (active)
same,normalized growth,"locus YML070W, strain DAK1, active compounds read low",0.114 (active)
same,normalized growth,"locus YMR001C, strain CDC5, active compounds read low",0.108 (active)
same,normalized growth,"locus YMR205C, strain PFK2 (second series), active compounds read low",0.104 (active)
same,normalized growth,"locus YMR277W, strain FCP1, active compounds read low",0.106 (active)
same,normalized growth,"locus YNL006W, strain LST8, active compounds read low",0.0981 (active)
same,normalized growth,"locus YNL020C, strain ARK1, active compounds read low",0.11 (active)
same,normalized growth,"locus YNL161W, strain CBK1, active compounds read low",0.106 (active)
same,normalized growth,"locus YNL183C, strain NPR1, active compounds read low",0.148 (active)
same,normalized growth,"locus YNL207W, strain RIO2, active compounds read low",0.107 (active)
same,normalized growth,"locus YNL222W, strain SSU72, active compounds read low",0.105 (active)
same,normalized growth,"locus YNL307C, strain MCK1 (second series), active compounds read low",0.12 (active)
same,normalized growth,"locus YOL078W, strain AVO1, active compounds read low",0.105 (active)
same,normalized growth,"locus YOL136C, strain PFK27, active compounds read low",0.115 (active)
same,normalized growth,"locus YOR061W, strain CKA2, active compounds read low",0.0994 (active)
same,normalized growth,"locus YOR119C, strain RIO1, active compounds read low",0.115 (active)
same,normalized growth,"locus YOR231W, strain MKK1, active compounds read low",0.231 (active)
same,normalized growth,"locus YOR329C, strain SCD5, active compounds read low",0.102 (active)
same,normalized growth,"locus YPL031C, strain PHO85, active compounds read low",0.107 (active)
same,normalized growth,"locus YPL153C, strain RAD53, active compounds read low",0.111 (active)
same,normalized growth,"locus YPL204W, strain HRR25, active compounds read low",0.117 (active)
same,normalized growth,"locus YPL209C, strain IPL1, active compounds read low",0.0959 (active)
same,normalized growth,"locus YPL256C, strain CLN2, active compounds read low",0.231 (active)
same,normalized growth,"locus YPR025C, strain CCL1, active compounds read low",0.107 (active)
same,normalized growth,"locus YPR106W, strain ISR1, active compounds read low",0.0943 (active)
same,normalized growth,"locus YPR111W, strain DBF20, active compounds read low",0.108 (active)
same,normalized growth,"strain NNK1, active compounds read low",0.0995 (active)
same,normalized growth,"strain TSCII, active compounds read low",0.107 (active)
